Potency, outcome and max activation data for nine compounds are collected here from PubChem BioAssay (Tox21).

Records with an inconclusive call do not appear. A structure can be active in one record and inactive in another. The source made the active and inactive calls. Unless noted, calls follow the shape of the dose curve; as a rule, active = well fitted curve in the direction sought with a large enough effect in the repeat runs; inconclusive = weak or mixed curves; inactive = no such curve, though single readings can be large; an effect the other way counts as inactive or inconclusive.

Assay [1] can be described thus: qHTS assay to identify small molecule agonists of the estrogen receptor alpha (ER-alpha) signaling pathway in the presence of an antagonist - cell viability counter screen (AID 1259386).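 Also: cells exposed to compounds for 22 h at 37 °C before the viability read; nearly all actives have a fitted effect of over 30% in size.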 Also: potency is read from the fitted curve at half-maximal effect. Summed up: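 Viability counter screen using VM7Luc4E2 (full-length ER-alpha, four ERE-luciferase). The cells were treated with compounds alongside ICI-182,780 10.0nM for 22hr, and live-cell protease fluorescence was quantified with CellTiter-Fluor.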

The target in assay [2] is Progesterone receptor (Homo sapiens) (UniProt P06401). Put plainly: qHTS assay to identify small molecule antagonists of the progesterone receptor (PR) signaling pathway (AID 1346795; active = well fitted inhibition curve with a large enough effect in the signal ratio in the repeat runs, not every such curve was filed as active; the % refers to the signal ratio). The essentials: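 PR-UAS-bla HEK293T cells carrying a UAS-driven beta-lactamase reporter were plated in medium with 2% charcoal-stripped FBS and rested 6 hr at 37C. Compounds were added with 1 nM R5020 (final) for 16 hr, then FRET substrate loaded 2 hr at room temperature.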
Chain of Progesterone receptor (Homo sapiens) (P06401 whole entry, looked up): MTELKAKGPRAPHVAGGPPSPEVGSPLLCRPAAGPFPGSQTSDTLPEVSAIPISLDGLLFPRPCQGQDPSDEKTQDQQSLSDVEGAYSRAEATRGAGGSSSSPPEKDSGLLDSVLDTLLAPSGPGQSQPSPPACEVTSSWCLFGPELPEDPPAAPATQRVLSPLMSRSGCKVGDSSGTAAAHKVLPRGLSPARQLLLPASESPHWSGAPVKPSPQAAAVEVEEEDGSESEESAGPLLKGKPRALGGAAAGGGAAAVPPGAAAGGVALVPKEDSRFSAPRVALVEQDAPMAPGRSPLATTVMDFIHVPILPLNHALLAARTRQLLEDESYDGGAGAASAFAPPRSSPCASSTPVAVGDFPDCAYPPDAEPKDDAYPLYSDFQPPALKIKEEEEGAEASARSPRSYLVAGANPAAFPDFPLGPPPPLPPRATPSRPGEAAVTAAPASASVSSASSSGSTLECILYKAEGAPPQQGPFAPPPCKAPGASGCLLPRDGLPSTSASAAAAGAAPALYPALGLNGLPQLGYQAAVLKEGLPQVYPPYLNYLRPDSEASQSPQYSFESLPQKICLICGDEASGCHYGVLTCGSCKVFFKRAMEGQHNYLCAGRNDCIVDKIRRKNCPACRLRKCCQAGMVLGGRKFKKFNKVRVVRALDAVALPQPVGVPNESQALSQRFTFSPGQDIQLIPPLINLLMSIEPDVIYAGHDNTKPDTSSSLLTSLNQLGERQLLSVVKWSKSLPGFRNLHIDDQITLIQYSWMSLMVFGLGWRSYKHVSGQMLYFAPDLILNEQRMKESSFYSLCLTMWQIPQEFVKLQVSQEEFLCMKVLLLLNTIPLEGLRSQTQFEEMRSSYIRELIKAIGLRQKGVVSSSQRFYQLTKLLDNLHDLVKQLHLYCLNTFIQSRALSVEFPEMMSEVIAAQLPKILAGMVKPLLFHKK
For orientation: Quantitative high-throughput screening tests each substance at several concentrations.

Assay [3] in a line: qHTS assay to identify small molecule antagonists of the progesterone receptor (PR) signaling pathway - cell viability counter screen (AID 1346798). Also: series mostly up to about 92 µM; nearly all actives have a fitted effect of over 50% in size. The essentials: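 PR-UAS-bla HEK293T cells in medium with 2% charcoal-stripped FBS were treated with compounds plus R5020 for 16 hr at 37C. Cell viability was then read by CellTiter-Glo luminescence after 30 min at room temperature in the same wells.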

The nature of assay [4]: qHTS assay to identify small molecule agonists of the progesterone receptor (PR) signaling pathway - cell viability counter screen (AID 1346799; calls by dose curve; also: nearly all actives have a fitted effect of over 45% in size; also: potency is read from the fitted curve at half-maximal effect). Summed up: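 PR-UAS-bla HEK293T cells, 3,000 per well in medium with 2% charcoal-stripped FBS, were preincubated 6 hr at 37C, then exposed to compounds for 16 hr; viability was read as CellTiter-Glo luminescence after 30 min at room temperature.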

Assay [5] can be described thus: qHTS assay to identify small molecule antagonists of the TGF-beta/Smad signaling pathway - cell viability counter screen (AID 1346824). Also: nearly all actives have a fitted effect of over 50% in size. The essentials:
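SBE-bla HEK 293T cells were plated overnight at 37 C, then given compounds in DMSO plus TGF-beta1 (added as 0.25 ng/mL solution) for 5 hr. After the bla read, CellTiter-Glo was added to the same wells and luminescence read after 30 min at room temperature.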

Assay [6] is described as follows: qHTS assay to identify small molecule agonists of the TGF-beta/Smad signaling pathway - cell viability counter screen (AID 1346829). Also: top concentration of the series differs between compounds; nearly all actives have a fitted effect of over 45% in size. The essentials: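 Here the cytotoxicity of library compounds is measured in SBE-bla HEK 293T cells treated for 5 hr, using CellTiter-Glo added to wells already read for the beta-lactamase reporter.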
Assay [7] is described as follows: qHTS assay to identify small molecule agonists of the TGF-beta/Smad signaling pathway (AID 1346859; active = well fitted activation curve with a large enough effect in the signal ratio in the repeat runs, not every such curve was filed as active; the % refers to the signal ratio; also: series mostly up to about 77 µM). The essentials: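 HEK 293T cells stably carrying a beta-lactamase reporter driven by the Smad binding element were seeded overnight, exposed to DMSO-dissolved compounds for 5 hr at 37 C, 5% CO2, then loaded with FRET substrate for 2 hr at room temperature.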
Assay [8] is described as follows: Human pregnane X receptor (PXR) small molecule agonists, qHTS cell viability counter screen (AID 1346977). Also: nearly all actives have a fitted effect of over 50% in size. Also: potency is read from the fitted curve at half-maximal effect. The essentials:
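PXR-Luc HepG2 cells in medium with 5% charcoal-stripped FBS were pre-incubated 5hr, then exposed to compounds for 24hr at 37C. Viability was read in the same wells by CellTiter-Fluor fluorescence, reagent added after 23hr with a 1hr incubation.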

Assay [9] in a line: Caspase-3/7 induction in HepG2 cells by small molecules, qHTS assay (AID 1346978). Also: nearly all actives have a fitted effect of over 15% in size. Summed up: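 Wild-type HepG2 cells (2,000/well) were settled 5 h at 37 C, 5% CO2, then exposed to compounds in DMSO for 17 h. Caspase-3/7 activity was read by luminescence 30 min after adding Caspase-Glo 3/7 reagent at room temperature.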
Assay [10] can be described thus: Caspase-3/7 induction in CHO-K1 cells by small molecules, qHTS assay (AID 1346980). Also: nearly all actives have a fitted effect of over 15% in size. Summed up: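 Wild-type cells were seeded at 1,500 per well and settled 5 hr at 37 C, 5% CO2, then exposed to DMSO-dissolved compounds for 17 hr. Caspase-Glo 3/7 reagent was added, and luminescence was read after 30min at room temperature.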
A short description of assay [11]: Caspase-3/7 induction in HepG2 cells by small molecules, qHTS cell viability counter screen (AID 1346981). Also: series mostly up to about 92 µM; nearly all actives have a fitted effect of over 30% in size. The essentials: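 Viability determined by CellTiter-Fluor fluorescence in HepG2 wells also used for the luminescent Caspase-Glo 3/7 read. Compounds were present for 16 hr at 37 C, 5% CO2 before reagent addition.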
Assay [12] concerns the target Nuclear receptor subfamily 1 group I member 2 (Homo sapiens) (UniProt O75469). Put plainly: Human pregnane X receptor (PXR) small molecule agonists, qHTS assay (AID 1346982). Also: nearly all actives have a fitted effect of over 35% in size. The essentials: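 Compound-induced hPXR transactivation of a CYP3A4 luciferase reporter was scored in HepG2 PXR-Luc cells over 24 hr at 37 C, 5% CO2, by luminescence.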
In assay [13] the target is Nuclear receptor subfamily 1 group I member 2 (Rattus norvegicus) (UniProt Q9R1A7). Put plainly: Rat pregnane X receptor (rPXR) activation by small molecules, qHTS assay (AID 1346983). Also: nearly all actives have a fitted effect of over 20% in size. The settings on record: rPXR luciferase reporter cells, One-Glo luminescence, 24 h; stronger effect = higher value. The essentials:
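Cell-based rPXR luciferase reporter assay, 2,000 cells per well, rested 5hr at 37 C before compound addition in DMSO, then 24 hr at 37 C. One-Glo reagent was added and luminescence read after 30 min at room temperature.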

Assay [14] deals with Nuclear receptor subfamily 1 group I member 2 (Homo sapiens) (UniProt O75469). Put plainly: CYP3A4 induction through human pregnane X receptor (PXR) by small molecules, qHTS assay (AID 1346984). Also: nearly all actives have a fitted effect of over 40% in size. Summed up:
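Readings come from a luciferase reporter: DPX-2 cells, which are HepG2 cotransfected with PXR and a CYP3A4-promoter construct, were exposed to test compounds for 24 h at 37C before One-Glo detection.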

For assay [15] the target is unchanged. The experiment in a line: Human pregnane X receptor (PXR) activation by small molecules, qHTS assay (AID 1346985). Also: nearly all actives have a fitted effect of over 40% in size. Summed up:
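DPX-2 cells (HepG2 co-transfected with a PXR response element and a CYP3A4-promoter luciferase construct) were seeded at 2,000 per well, rested 5 hr at 37C, then exposed to DMSO-dissolved compounds for 24 hr. Activation was read as luciferase luminescence.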

Assay [16] concerns the target Thyrotropin receptor (Homo sapiens) (UniProt P16473). Put plainly: qHTS assay to identify small molecule antagonists of the thyroid stimulating hormone receptor (TSHR) signaling pathway (AID 1259385; calls by dose curve; also: nearly all actives have a fitted effect of over 20% in size). The essentials:
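TSHR-HEK293 cells were plated and held 18 h at 37C/5% CO2, then given compound plus Ro20-1724 and stimulated with TSH at 1.5 ng/mL final. After 30 min at room temperature, cAMP was detected with cAMP-d2/anti-cAMP-cryptate (1 h) by fluorescence.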

Assay [17] deals with Thyrotropin-releasing hormone receptor (Homo sapiens) (UniProt P34981). Put plainly: qHTS assay to identify small molecule antagonists of the thyrotropin-releasing hormone receptor (TRHR) signaling pathway (AID 1346877; active = well fitted inhibition curve with a large enough effect in the repeat runs, not every such curve was filed as active; also: series mostly up to about 51 µM). The essentials:
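Following an 18 h incubation at 37 °C and a 2 h calcium dye load, TRHR-HEK293 cells were exposed to compound (5 min, room temperature) and challenged with TRH, 1 nM final.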

For assay [18] the target is unchanged. Put plainly: qHTS assay to identify small molecule agonists of the thyrotropin-releasing hormone receptor (TRHR) signaling pathway (AID 1346891; calls by dose curve; also: series mostly up to about 58 µM). The essentials: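 TRHR-expressing HEK293 cells were plated 18 h at 37 °C/5% CO2, loaded with calcium dye 2 h at 37 °C, then given compound in DMSO; fluorescence was read kinetically for 3 min at 1 s intervals.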

Assay [19] is described as follows: Caspase-3/7 induction in CHO-K1 cells by small molecules, qHTS cell viability counter screen (AID 1346979). Also: nearly all actives have a fitted effect of over 35% in size. Also: potency is read from the fitted curve at half-maximal effect. The essentials: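 Wild-type CHO-K1 cells were seeded at 1,500 per well, rested 5hr at 37 C, then exposed to compounds in DMSO. After 16hr, CellTiter-Fluor reagent was added and fluorescence read 1hr later as the viability measure.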
% is scaled to controls: 0 for no effect and ±100 for the full control effect.

Chain of Nuclear receptor subfamily 1 group I member 2 (Rattus norvegicus) (Q9R1A7 whole entry, looked up): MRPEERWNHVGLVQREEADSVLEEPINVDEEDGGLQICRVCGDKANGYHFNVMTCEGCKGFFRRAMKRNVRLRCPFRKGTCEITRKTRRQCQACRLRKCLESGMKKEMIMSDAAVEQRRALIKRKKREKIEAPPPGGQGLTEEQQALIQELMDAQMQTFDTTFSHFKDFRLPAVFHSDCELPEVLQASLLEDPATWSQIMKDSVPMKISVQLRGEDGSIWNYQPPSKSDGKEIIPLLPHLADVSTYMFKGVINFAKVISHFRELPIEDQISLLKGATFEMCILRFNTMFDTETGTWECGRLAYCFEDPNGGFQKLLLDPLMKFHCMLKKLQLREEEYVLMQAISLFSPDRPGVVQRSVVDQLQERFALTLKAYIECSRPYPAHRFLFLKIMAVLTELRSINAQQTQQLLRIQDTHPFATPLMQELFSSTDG
Chain of Thyrotropin-releasing hormone receptor (Homo sapiens) (P34981 whole entry, looked up): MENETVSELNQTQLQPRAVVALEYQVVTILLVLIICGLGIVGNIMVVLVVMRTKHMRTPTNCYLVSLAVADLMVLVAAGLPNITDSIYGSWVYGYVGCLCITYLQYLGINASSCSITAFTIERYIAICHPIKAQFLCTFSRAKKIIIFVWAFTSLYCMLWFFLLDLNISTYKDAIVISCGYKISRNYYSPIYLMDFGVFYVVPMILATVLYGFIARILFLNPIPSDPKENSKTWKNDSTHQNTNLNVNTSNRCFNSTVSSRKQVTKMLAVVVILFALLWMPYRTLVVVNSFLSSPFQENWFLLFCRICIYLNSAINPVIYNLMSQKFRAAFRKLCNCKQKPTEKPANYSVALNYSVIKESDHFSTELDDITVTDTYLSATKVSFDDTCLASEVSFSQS
Chain of Thyrotropin receptor (Homo sapiens) (P16473 whole entry, looked up): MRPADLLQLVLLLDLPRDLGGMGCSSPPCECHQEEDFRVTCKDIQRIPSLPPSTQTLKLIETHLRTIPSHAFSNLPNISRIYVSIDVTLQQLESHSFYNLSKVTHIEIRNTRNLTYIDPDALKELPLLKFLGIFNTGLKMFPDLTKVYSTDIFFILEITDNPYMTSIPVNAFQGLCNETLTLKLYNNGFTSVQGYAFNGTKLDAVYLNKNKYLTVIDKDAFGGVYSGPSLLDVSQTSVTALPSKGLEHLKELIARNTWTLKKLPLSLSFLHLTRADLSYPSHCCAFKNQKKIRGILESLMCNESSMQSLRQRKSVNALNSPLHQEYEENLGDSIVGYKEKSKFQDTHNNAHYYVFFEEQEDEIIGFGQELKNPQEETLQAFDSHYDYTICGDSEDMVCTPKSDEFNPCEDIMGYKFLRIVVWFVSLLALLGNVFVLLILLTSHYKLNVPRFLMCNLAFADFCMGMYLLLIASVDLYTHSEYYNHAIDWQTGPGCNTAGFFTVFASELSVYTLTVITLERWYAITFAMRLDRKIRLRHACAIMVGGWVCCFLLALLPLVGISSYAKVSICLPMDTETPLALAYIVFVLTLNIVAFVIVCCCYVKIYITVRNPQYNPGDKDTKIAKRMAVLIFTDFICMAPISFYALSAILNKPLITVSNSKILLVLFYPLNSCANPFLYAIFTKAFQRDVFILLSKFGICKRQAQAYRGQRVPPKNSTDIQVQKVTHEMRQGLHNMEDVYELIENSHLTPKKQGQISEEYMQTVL
Chain of Nuclear receptor subfamily 1 group I member 2 (Homo sapiens) (O75469 whole entry, looked up): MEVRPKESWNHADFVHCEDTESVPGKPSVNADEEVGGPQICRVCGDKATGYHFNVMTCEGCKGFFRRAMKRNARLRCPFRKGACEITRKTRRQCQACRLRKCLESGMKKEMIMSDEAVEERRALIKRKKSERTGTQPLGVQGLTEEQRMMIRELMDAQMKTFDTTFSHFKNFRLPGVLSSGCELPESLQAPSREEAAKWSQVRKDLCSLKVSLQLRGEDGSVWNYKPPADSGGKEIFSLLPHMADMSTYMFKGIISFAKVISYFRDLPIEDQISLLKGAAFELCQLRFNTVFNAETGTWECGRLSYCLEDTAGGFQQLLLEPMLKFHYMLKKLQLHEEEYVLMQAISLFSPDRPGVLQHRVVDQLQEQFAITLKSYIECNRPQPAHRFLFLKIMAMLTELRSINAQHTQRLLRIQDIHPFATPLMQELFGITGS

On to `CCCC(O)C(CC)CO` (configuration not stated), for which the Potency entry in [1], in assay [3], in assay [4], in assay [6], in assay [8] and in assay [9] was “inactive” in each case. Further, the Potency entry in assay [11], in [12] and in [15] was “inactive” throughout. Besides, the compound was classed as inactive in assay [2], in assay [5], in [7], in [10] and in assay [14]. Moreover, in assay [13], the max activation was -6.82% (inactive).

`Cc1cc(=O)[nH]c(=S)[nH]1`: the compound was called inactive in assay [16], in [2], in assay [5], in assay [7], in [17] and in assay [18]. For the same compound, the compound was classed as inactive in [10] and in assay [14]. Moreover, the Potency entry in [1], in assay [3], in assay [4], in assay [8], in assay [9] and in assay [11] was “inactive” throughout. Besides, the Potency entry in [12] and in assay [15] was “inactive” in each case. The max activation in assay [13] is -8.17% (inactive).

Regarding `Cc1ccc(C)c(OCCCC(C)(C)C(=O)O)c1`, the outcome in assay [16], in [2], in [5], in assay [7] and in [10] was inactive. Also, the Potency result in assay [1], in assay [3], in [4], in assay [8], in assay [9] and in assay [11] was “inactive” throughout. Also, the Potency result in [12] is “inactive”.

With `CNC[C@H](O)c1cccc(O)c1`, the compound was classed as inactive in [16], in assay [2], in [5], in assay [7] and in [10]. Also, the Potency result in assay [1], in assay [3], in assay [4], in assay [8], in [9] and in [19] was “inactive” in each case. In addition, the Potency result in assay [11] was “inactive”. Further, in [13], the max activation was -0.862% (inactive).

`CC(=O)NS(=O)(=O)c1ccc(N)cc1`: the Potency entry in assay [1], in assay [3], in assay [4], in assay [8], in assay [9] and in assay [19] was “inactive” in each case. Besides, in assay [11], the Potency entry is “inactive”. The call in assay [2], in assay [5], in [7], in [17], in assay [18] and in [10] was inactive.

On to `Nc1ccc(C(=O)O)cc1`, for which the compound was classed as inactive in [16], in assay [2], in [5], in assay [7], in assay [10] and in assay [14]. The Potency result in assay [1], in assay [3], in assay [4], in [8], in [9] and in [11] was “inactive” throughout. For the same compound, the Potency result in [15] is “inactive”. In addition, the max activation in assay [13] is -4.61% (inactive).

On to `CCCNC(=O)NS(=O)(=O)c1ccc(Cl)cc1`, for which the outcome in [16], in [2], in [5], in assay [7] and in assay [10] was inactive. Also, the Potency result in assay [1], in [3], in assay [4], in assay [8], in assay [9] and in assay [19] was “inactive” each time. In addition, in assay [11], the Potency entry is “inactive”.

On to `c1ccc2[nH]ccc2c1`, for which the result in assay [16], in [5], in assay [7], in assay [17], in assay [18] and in assay [10] was inactive. Moreover, the call in assay [14] was inactive. Further, the Potency was 60.1 µM (active) and inactive in [1]; 26.9 µM (active) and inactive in [4]; 17.8 µM (active) and inactive in assay [8]; 6.01 µM (active) and inactive in assay [19]. The Potency entry in assay [9], in assay [11] and in assay [15] was “inactive” each time. Also, in [13], the max activation was -4.01% (inactive).

As to `O=C(c1ccccc1)c1ccccc1`, the Potency result in assay [1], in assay [3], in assay [4], in assay [6], in [8] and in assay [9] was “inactive” in each case. Further, the Potency result in [19] and in [11] was “inactive” each time. In addition, the outcome in [2], in [7] and in [10] was inactive.
